# Measurements from PubChem BioAssay.
# Active and inactive are the calls of the source.
# Columns and labels:
# [1] = tested on: Plasmodium falciparum Sir2 (PF13_0152, Sir2A); experiment: pfSir2 binders on small-molecule microarrays, primary screen, biochemical, small-molecule microarray, 635 nm fluorescence (AID 1098); details: small-molecule microarray binding, fluorescence 635 nm; higher = more signal;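 note: score merges spot fluorescence intensity with its signal-to-noise ratio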
# [2] = small-molecule microarray binders of probe aDKK1, primary screen, biochemical, biotinylated probe, 635/667 nm fluorescence (AID 1099); details: higher = more signal;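 note: score merges 667nm spot fluorescence with signal to noise across triplicate slides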
# [3] = small-molecule microarray binders of probe aCHRDL2, primary screen, biochemical, biotinylated probe, 635/667 nm fluorescence (AID 1100); details: higher = more signal
# [4] = splicing luciferase reporter signal modulators, primary screen, spliceosome inhibition project, cell-based, HEK293, splice +/- reporter (AID 1101); details: luminescence, 24 h, higher = more signal, called active from +8 up or from −8 down;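 note: HEK293 cells carrying a splicing-competent luciferase reporter gene; test concentration not given here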
# [5] = molecular target: Fibroblast growth factor 10 (Homo sapiens) (UniProt O15520); experiment: FGF10 binders on small-molecule microarrays, primary screen, biochemical, small-molecule microarray, 635 nm fluorescence (AID 1102); details: FGF10 binding, fluorescence 635 nm, higher = more signal
# [6] = tested on: glycogen synthase kinase-3 (GSK3A per assay name; protocol says GSK3B); experiment: GSK3 binders on small-molecule microarrays, primary screen, biochemical, small-molecule microarray, 635 nm fluorescence, GSK3A (AID 1103); details: small-molecule microarray binding, fluorescence 635 nm; higher = more signal; note: the record names both GSK3A and GSK3B
# [7] = molecular target: Epidermal growth factor receptor (Homo sapiens) (UniProt P00533); experiment: EGFR binders on small-molecule microarrays, primary screen, biochemical, small-molecule microarray, 635 nm fluorescence (AID 1104); details: EGFR binding, higher = more signal;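 note: score merges 667 nm emission intensity with spot signal to noise over triplicate slides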
# [8] = molecular target: Follistatin-related protein 3 (Homo sapiens) (UniProt O95633); experiment: FSTL3 binders on small-molecule microarrays, primary screen, biochemical, small-molecule microarray, 635 nm fluorescence (AID 1105); details: FSTL3 binding, higher = more signal;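 note: score merges emission near 667 nm and signal to noise per printed spot across three slides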
# [9] = molecular target: Dickkopf-related protein 1 (Homo sapiens) (UniProt O94907); experiment: DKK1 binders on small-molecule microarrays, primary screen, biochemical, small-molecule microarray, 635 nm fluorescence scan (AID 1106); details: DKK1 binding, higher = more signal;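 note: score merges emission near 667 nm with signal to noise over three replicate slides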
# [10] = tested on: Inhibin beta A chain (activin A); experiment: INHBA (activin A) binders on microarrays, primary screen, biochemical, small-molecule microarray, 635 nm fluorescence scan (AID 1107); details: small-molecule microarray binding, higher = more signal;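 note: mouse activin A protein probed at 4.33 µg/mL on printed slides; score merges bound-protein fluorescence near 667 nm with spot signal-to-noise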
# [11] = tested on: Human papillomavirus type 1a protein E7 (residues 44-93); experiment: HPV1a E7 fragment binders on microarrays, primary screen, biochemical, small-molecule microarray, residues 44-93, 635 nm fluorescence (AID 1108); details: small-molecule microarray binding, fluorescence 635 nm; higher = more signal;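 note: E7 fragment applied at 1 µg/mL in TBST for 1 h at 4 C; score combines spot fluorescence with its signal to noise ratio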
# [12] = modulators of HCV replicon luciferase signal, primary screen, HCV replication inhibitor project, Huh7 cells, luciferase reporter (AID 1109); details: 48 h, higher = more signal;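 note: huh7 hepatoma cells harbouring a luciferase neomycin HCV replicon reporter; luciferase luminescence as measure of HCV replicon replication; test concentration not given here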
# [13] = molecular target: Left-right determination factor 2 (Homo sapiens) (UniProt O00292); experiment: LEFTY2 binders on small-molecule microarrays, primary screen, biochemical, small-molecule microarray, 635 nm fluorescence scan (AID 1110); details: LEFTY2 binding, higher = more signal
# [14] = molecular target: Calmodulin-1 (Homo sapiens) (UniProt P0DP23); experiment: CALM1 binders on microarrays, EGTA buffer, profiling panel, biochemical, small-molecule microarray, Cy5-labelled CALM1 (AID 1111); details: Cy5-CALM1 binding fluorescence, higher = more signal;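 note: labelled calmodulin applied in Tris saline Tween buffer holding calcium plus EGTA and DTT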
# [15] = molecular target: Calmodulin-1 (Homo sapiens) (UniProt P0DP23); experiment: calcium-bound CALM1 binders on microarrays, profiling panel, artefact control for SMM control-protein annotation, biochemical, small-molecule microarray, Cy5-labelled CALM1, plus calcium (AID 1112); details: Cy5-CALM1 binding fluorescence, higher = more signal;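 note: score merges spot fluorescence with signal to noise from triplicate slides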
# [16] = small-molecule microarray binders of probe aWnt5a, primary screen, biochemical, biotinylated probe, 635/667 nm fluorescence (AID 1113); details: higher = more signal;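 note: score merges 667 nm fluorescence intensity with signal-to-noise per printed feature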
# [17] = small-molecule microarray binders of probe aShh, primary screen, biochemical, biotinylated probe, 635/667 nm fluorescence (AID 1114); details: higher = more signal;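 note: probe is biotin-labelled aShh protein from a stem cell growth factor screen; measures binding of labelled protein to compounds printed on the slide; score merges feature fluorescence at 667 nm with signal-to-noise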
# [18] = small-molecule microarray binders of probe aNog, primary screen, biochemical, biotinylated probe, 635/667 nm fluorescence (AID 1115); details: higher = more signal;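 note: probe is biotinylated aNog protein used at 0.15 µg/mL for 1 h at 4 C; z-score combines 667 nm fluorescence of each spot with its signal to noise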
# [19] = molecular target: Torsin-1A-interacting protein 1 (Homo sapiens) (UniProt Q5JTV8); experiment: LAP1 binders from COS7 cell lysate, primary screen, small-molecule microarray, 635/667 nm fluorescence (AID 1116); details: COS7-hLAP1 lysate binding, 635 nm fluorescence, higher = more signal
# [20] = molecular target: Alpha-bungarotoxin (Bungarus multicinctus) (UniProt P60615); experiment: alpha-bungarotoxin binders on microarray, profiling panel, artefact control for SMM control protein annotation, biochemical, small-molecule microarray, Alexa647 label, 635/667 nm fluorescence (AID 1117); details: alpha-BTX-A647 binding fluorescence, higher = more signal
# Alpha-bungarotoxin (Bungarus multicinctus), sequence (P60615 whole entry, looked up): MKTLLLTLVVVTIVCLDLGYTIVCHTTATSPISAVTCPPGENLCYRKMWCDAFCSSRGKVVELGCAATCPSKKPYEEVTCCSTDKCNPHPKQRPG
# Follistatin-related protein 3 (Homo sapiens), sequence (O95633 whole entry, looked up): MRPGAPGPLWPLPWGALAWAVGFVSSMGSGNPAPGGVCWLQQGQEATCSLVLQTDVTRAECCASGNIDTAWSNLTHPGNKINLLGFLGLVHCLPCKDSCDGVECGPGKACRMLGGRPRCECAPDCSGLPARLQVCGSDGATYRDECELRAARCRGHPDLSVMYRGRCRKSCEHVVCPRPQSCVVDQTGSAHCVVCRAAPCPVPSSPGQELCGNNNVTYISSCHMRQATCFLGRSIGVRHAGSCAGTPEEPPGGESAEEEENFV
# Dickkopf-related protein 1 (Homo sapiens), sequence (O94907 whole entry, looked up): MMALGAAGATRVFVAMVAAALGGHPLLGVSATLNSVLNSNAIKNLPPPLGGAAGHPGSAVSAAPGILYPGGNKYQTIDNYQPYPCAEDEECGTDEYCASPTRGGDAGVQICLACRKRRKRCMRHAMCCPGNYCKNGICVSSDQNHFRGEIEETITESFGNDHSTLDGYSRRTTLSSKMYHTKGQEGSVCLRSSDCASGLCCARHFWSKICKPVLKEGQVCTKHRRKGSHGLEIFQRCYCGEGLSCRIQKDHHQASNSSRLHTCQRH
# Epidermal growth factor receptor (Homo sapiens), sequence (P00533 whole entry, looked up): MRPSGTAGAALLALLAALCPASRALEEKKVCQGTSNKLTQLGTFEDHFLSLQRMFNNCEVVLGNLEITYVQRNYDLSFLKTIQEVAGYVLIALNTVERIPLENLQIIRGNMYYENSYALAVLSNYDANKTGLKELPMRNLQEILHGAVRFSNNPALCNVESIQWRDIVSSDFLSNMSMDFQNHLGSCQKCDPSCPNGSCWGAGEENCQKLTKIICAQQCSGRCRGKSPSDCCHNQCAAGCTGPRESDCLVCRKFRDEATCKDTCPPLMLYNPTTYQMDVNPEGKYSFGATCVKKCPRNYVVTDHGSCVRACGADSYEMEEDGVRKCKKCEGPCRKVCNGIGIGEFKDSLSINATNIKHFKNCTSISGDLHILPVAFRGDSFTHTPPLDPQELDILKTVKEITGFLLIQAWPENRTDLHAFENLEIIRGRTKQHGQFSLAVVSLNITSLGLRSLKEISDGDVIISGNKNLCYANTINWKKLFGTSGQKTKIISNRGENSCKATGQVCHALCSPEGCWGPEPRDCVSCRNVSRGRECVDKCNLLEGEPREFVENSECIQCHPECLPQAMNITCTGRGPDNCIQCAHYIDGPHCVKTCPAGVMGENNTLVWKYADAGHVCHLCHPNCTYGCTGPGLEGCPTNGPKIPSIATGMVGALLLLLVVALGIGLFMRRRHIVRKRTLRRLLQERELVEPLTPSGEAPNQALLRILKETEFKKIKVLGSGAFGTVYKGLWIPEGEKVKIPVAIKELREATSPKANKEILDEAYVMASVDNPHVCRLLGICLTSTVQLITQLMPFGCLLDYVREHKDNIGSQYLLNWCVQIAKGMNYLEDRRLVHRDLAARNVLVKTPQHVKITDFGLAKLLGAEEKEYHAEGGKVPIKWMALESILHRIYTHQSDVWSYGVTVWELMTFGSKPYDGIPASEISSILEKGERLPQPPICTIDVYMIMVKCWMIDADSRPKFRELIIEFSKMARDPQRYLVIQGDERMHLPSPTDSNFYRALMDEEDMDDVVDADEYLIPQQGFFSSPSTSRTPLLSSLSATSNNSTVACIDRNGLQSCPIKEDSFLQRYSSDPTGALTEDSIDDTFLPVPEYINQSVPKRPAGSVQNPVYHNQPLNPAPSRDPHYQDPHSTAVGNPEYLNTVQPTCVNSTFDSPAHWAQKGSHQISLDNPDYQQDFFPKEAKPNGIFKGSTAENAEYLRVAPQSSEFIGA
# Left-right determination factor 2 (Homo sapiens), sequence (O00292 whole entry, looked up): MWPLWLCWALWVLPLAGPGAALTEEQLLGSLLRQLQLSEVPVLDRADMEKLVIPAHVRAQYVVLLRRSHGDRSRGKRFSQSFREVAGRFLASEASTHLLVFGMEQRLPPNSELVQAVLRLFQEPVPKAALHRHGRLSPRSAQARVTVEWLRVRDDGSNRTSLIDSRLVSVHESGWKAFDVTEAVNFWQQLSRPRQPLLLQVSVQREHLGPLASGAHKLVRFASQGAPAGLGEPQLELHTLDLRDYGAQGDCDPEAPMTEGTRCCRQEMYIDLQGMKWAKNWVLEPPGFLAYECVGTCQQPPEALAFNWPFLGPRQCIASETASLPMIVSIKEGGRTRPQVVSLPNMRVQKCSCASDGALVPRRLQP
# Fibroblast growth factor 10 (Homo sapiens), sequence (O15520 whole entry, looked up): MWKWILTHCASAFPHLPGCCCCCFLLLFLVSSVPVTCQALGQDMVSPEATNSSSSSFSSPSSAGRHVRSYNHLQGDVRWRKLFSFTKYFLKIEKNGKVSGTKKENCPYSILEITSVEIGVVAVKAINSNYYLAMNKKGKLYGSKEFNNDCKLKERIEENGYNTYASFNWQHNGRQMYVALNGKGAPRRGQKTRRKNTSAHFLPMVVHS
# Torsin-1A-interacting protein 1 (Homo sapiens), sequence (Q5JTV8 whole entry, looked up): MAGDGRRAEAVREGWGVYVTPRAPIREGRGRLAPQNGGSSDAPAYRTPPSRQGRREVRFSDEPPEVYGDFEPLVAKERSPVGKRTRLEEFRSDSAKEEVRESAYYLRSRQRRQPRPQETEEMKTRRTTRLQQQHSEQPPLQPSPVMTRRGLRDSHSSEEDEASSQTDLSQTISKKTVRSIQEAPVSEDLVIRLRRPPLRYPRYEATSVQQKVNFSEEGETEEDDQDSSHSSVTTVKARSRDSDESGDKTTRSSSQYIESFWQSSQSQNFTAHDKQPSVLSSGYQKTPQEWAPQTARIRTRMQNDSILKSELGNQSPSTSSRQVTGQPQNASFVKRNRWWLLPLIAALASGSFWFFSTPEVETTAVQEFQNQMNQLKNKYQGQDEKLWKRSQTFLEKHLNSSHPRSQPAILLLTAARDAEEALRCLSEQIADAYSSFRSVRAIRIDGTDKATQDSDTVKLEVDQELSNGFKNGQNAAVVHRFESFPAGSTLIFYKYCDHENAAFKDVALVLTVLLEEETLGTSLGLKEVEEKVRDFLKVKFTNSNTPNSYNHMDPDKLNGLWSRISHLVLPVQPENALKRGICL
SMILES,composite z-score [1],composite z-score [2],composite z-score [3],z-score [4],composite z-score [5],composite z-score [6],composite z-score [7],composite z-score [8],composite z-score [9],composite z-score [10],composite z-score [11],z-score [12],composite z-score [13],composite z-score [14],composite z-score [15],composite z-score [16],composite z-score [17],composite z-score [18],composite z-score [19],composite z-score [20]
C=CCN1C(=O)[C@]2(O[C@H](CCn3cc([C@H](O)c4ccccc4)nn3)[C@@H]([Si](C)(C)c3ccc(OC)cc3)[C@@H]2C)c2cc(N3CCOC3=O)ccc21,0.147,-0.228,0.0778,-2.35 (inactive),-0.57,0.387,-0.754,-0.577,-0.272,0.147,0.724,-3.64,-0.69,-0.169,-0.367,-0.16,-0.043,-0.176,0.525,0.479
COc1c(C)cc(-c2cc3c(c(CCc4ccccc4)n2)[Si](C(C)C)(C(C)C)OC3)cc1C,-0.615,0.335,0.156,-1.28 (inactive),0.513,0.723,0.927,0.567,0.162,0.474,0.804,0.336,0.474,-0.354,-0.381,-0.152,-0.131,0.162,0.0693,-0.382
CC(C)(C)OC(=O)CC[C@]1(C(=O)NCc2ccccc2)COC(c2ccc(OCCCO)cc2)=N1,1.31,1.07,1.21,-0.264 (inactive),0.361,0.319,-0.716,-0.334,-1.17,0.469,0.326,-0.605,-0.632,0.98,1.11,-0.001,-0.138,1.31,2.07,2.47
C[N+](C)(C)CCCC[C@@H]1NC(=O)[C@H]2C[C@@H](C(=O)NCCCCCN)[C@@H](c3cccc(OCCO)c3)N2C1=O,1.19,1.23,1.02,-1.82 (inactive),0.837,0.985,-0.0784,0.564,0.044,1.63,1.2,-0.295,-1.17,1.3,0.767,0.133,0.302,0.708,1.91,2.15
COC(=O)c1c2oc(c1C(=O)OC)C(=O)N[C@@H](C(C)C)Cn1nncc1C1(CCCCC1)NC(=O)N[C@H](CO)CC2,1.54,-0.212,0.0273,-1.44 (inactive),-0.0613,-0.96,-0.193,-0.232,-0.074,0.31,-0.683,0.862,-0.0834,0.401,-0.102,-0.148,0.0899,-0.0207,0.368,1.29
CCCCCN1CC=CC23O[C@@H]4/C=C\CCC(C)OC(=O)C4[C@H]2C(=O)N(CCO)[C@@H]3C1=O (stereo not given in full),1.3,-0.205,0.791,-0.688 (inactive),-0.825,-0.413,-1.81,-1.13,-1.2,1.57,0.408,0.382,-1.43,-0.659,-0.295,-0.176,-0.279,0.552,-0.0418,-1.7
O=C1c2ccccc2[C@@]2(Cc3ccccc3N(CC(F)(F)F)C2=O)[C@H](c2ccc(CO)cc2)N1Cc1ccccc1C(F)(F)F,-1.84,0.471,0.957,-0.0373 (inactive),-0.316,-1.41,-0.903,-1.15,-1.95,1.04,-0.713,0.301,-0.888,-0.434,0.0123,-0.104,-0.0243,0.673,-0.459,-1.7
COCCOC(=O)N1C(=O)[C@@]2(c3cc(C#CC4(O)CCCCCC4)ccc31)[C@H](c1ccc(O)cc1)N1[C@H](c3ccccc3)[C@H](c3ccccc3)OC(=O)[C@H]1[C@@H]2C(N)=O,0.98,0.106,0.375,-0.652 (inactive),0.744,0.0417,0.0818,0.585,0.577,0.311,1.06,-0.0511,-0.0539,2.23,0.0903,0.0719,-0.223,0.725,0.852,1.97
O=C1N(CCS(=O)(=O)c2ccccc2)Cc2ccccc2[C@@H]2OC(c3ccc(OCCCO)cc3)=N[C@]12Cc1ccccc1,1.61,1.22,1.14,-0.127 (inactive),1.37,1.33,0.267,1.33,0.797,0.49,0.427,-1.4,0.533,1.88,0.189,0.0614,0.191,0.998,1.16,2.73
CCCNC(=O)[C@@H]1c2ccccc2C(=O)N(Cc2cc(C(F)(F)F)cc(C(F)(F)F)c2)[C@H]1c1ccc(CO)cc1,1.23,0.829,0.803,-0.443 (inactive),0.238,0.459,-0.112,0.268,-0.196,0.0686,0.35,-0.392,-0.402,0.394,0.544,-0.146,0.188,0.527,0.238,1.22
Cc1ccc(S[C@]2(C(=O)NCCN3CCOCC3)CC(=O)N(Cc3cc(C(F)(F)F)cc(C(F)(F)F)c3)[C@@H]2c2ccc(CO)cc2)cc1,1.71,0.523,0.866,-0.688 (inactive),-0.703,-1.45,-1.19,-1.15,-1.05,0.156,-0.233,-0.429,-1.13,-0.411,-0.132,-0.175,-0.153,0.455,-0.998,-0.842
